Measurements from PubChem BioAssay AID1850 (Southern Research Specialized Biocontainment Screening …, 2009).
About 1,000 (0.32%) of roughly 310,000 compounds were called active. The list is a sample of the results. Results with a measured potency or affinity are listed apart. A number with no mark means an inactive call. The rule behind the calls is not given here. Where a SMILES comes first, the peptide text is derived from it. The star is where a group is joined. Boc = CC(C)(C)OC(=O)*

Experiment: Inhibition of PhoP regulon, Salmonella typhi GFP reporter cells, confirmation, 4 h (AID 1850);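 note: 0% = induced wells with vehicle and 100% = uninduced wells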
Conditions: Salmonella Typhi PhoP-promoter GFP reporter, fluorescence, at 50 µM, active compounds read high

Structure (SMILES) | inhibition
Cc1ccc([N+](=O)[O-])cc1S(=O)(=O)NCc1cccnc1 | -0.437%
COc1ccc(CC(=O)NC(C)C2COc3ccccc3O2)cc1OC (stereo unspecified) | 0.47%
O=C(NNS(=O)(=O)c1ccc(Cl)cc1)c1cccc(S(=O)(=O)N2CCOCC2)c1 | 6.08%
CC1CCN(C2CC(=O)N(c3ccccc3)C2=O)CC1 (stereo unspecified) | -1.51%
CC1(C)Cc2cccc(OCC(=O)OCC(=O)NCc3ccc(F)cc3)c2O1 | 5.2%
CC1(NC(=O)c2cccc(S(=O)(=O)N3CCN(c4ccccc4)CC3)c2)CCS(=O)(=O)C1 (stereo unspecified) | -4.48%
CN1CC(C(=O)c2ccc(Cl)cc2)C(c2ccccc2F)C1 (stereo unspecified) | -5.31%
CN1CC(C(=O)c2ccc(Cl)cc2)C(c2ccccc2)C1 (stereo unspecified) | -0.32%
CN(C)Cc1cnc2ccc(Cl)cn12 | 2.3%
COc1ccc(/C=N\NS(=O)(=O)c2ccc(C)cc2)cc1COc1ccccc1[N+](=O)[O-] | 2.43%
Cc1ccc(CNC(=O)CSc2ncc(C(=O)Nc3ccccc3)c(=O)n2C)cc1 | 6.4%
CC(C)CC(NC(=O)OC(C)(C)C)C(=O)NC(C(=O)N1CCCC1C(N)=O)C(C)C (stereo not drawn) (Boc-Leu-Val-Pro-NH2; configuration not given here) | -15.4%
CC(C)(C)OC(=O)N1CCC[C@@H]1CO | -5.17%
O=c1[nH]c(=O)n(CCC2=CCCCC2)c(O)c1C=NC1CCN(Cc2ccccc2)CC1 | 5.62%
CC1CCCCN1CC(=O)c1ccc2cc[nH]c2c1 (stereo unspecified) | -0.31%
Cc1ccc(CC2S/C(=C(/C#N)C(=O)NCc3ccco3)N(c3ccccc3)C2=O)cc1 (stereo unspecified) | -3.66%
Cc1ccc(S(=O)(=O)NC(=NC2CCCCC2)c2ccccc2)cc1 | 5.09%
O=[N+]([O-])c1cccc(/C=N/Nc2ccccn2)c1 | 8.41%
COc1ccc(O)c(/C=N/Nc2nc3ccccc3[nH]2)c1 | 7.61%
Cc1nonc1NC(=O)CSc1ccccn1 | 6.57%
CC(=O)Nc1nonc1NC(=O)CSc1ccccn1 | 2.24%

Structure (SMILES) | inhibition
COc1cc([N+](=O)[O-])cc(/C=N/NC(=O)Cn2nccc2C)c1O | 14.4%
CCN(CC)c1ccc(/C=N/Nc2nc3ccccc3[nH]2)c(O)c1 | 13.9%
COc1cc([N+](=O)[O-])cc(/C=N/NC(=O)CSc2nnc(-c3ccccc3)n2C)c1O | -13.2%
O=[N+]([O-])c1ccc(/C=N/Nc2ccccn2)cc1 | -0.36%
COc1cccc(N2CCN(C(=O)C3CCN(S(=O)(=O)c4ccc5c(c4)oc(=O)n5C)CC3)CC2)c1 | 8.62%
Cc1ccc(C)c(-c2csc(-c3cccnc3)n2)c1 | 1.2%
COc1ccc(-c2cc(-c3ccc(O)cc3)nc(N)c2C#N)cc1 | -1.2%
N#C/C(=C\c1ccccc1Cl)C(=O)Nc1ccccn1 | 2.25%
COC(=O)COc1ccc(C(C2C(=O)CC(C)(C)CC2=O)C2C(=O)CC(C)(C)CC2=O)cc1 | -2.61%
NC(=S)NNC(=O)c1cccc(Br)c1 | -6.69%
Cc1ccc(-n2nc(C)c(C(C)(O)C(F)(F)F)c2N)cc1 (stereo unspecified) | 9.79%
O=C(NC(Cc1ccccc1)C(=O)O)/C(=C\c1ccccc1)NC(=O)c1ccc(Br)o1 (stereo unspecified) | -5.27%
COc1cccc(NC(=O)c2ccc(NC(=O)C(C)C)cc2)c1 | -3.48%
Cc1ccc(N2N=C(c3ccc(F)cc3)CC2c2ccco2)cc1 (stereo unspecified) | -33.1%
CC1CN(C(=O)COC(=O)c2ccc(N(C)C)cc2)CC(C)O1 (stereo unspecified) | 1.66%
COc1ccc(CC(=O)OCC(=O)N(C)C2CCS(=O)(=O)C2)cc1OC (stereo unspecified) | -0.6%
O=C(CSc1nc2ccccc2s1)NCc1cc([N+](=O)[O-])ccc1O | -40.6%
O=C(CSc1nc2ccccc2s1)N/N=C/c1ccccc1C(=O)O | 10.8%
Cc1ccnn1CC(=O)N/N=C/c1c[nH]c2ccccc12 | 2.22%
O=C(CSc1ccccn1)N/N=C/c1ccccc1[N+](=O)[O-] | -6.71%
